Here are results for 49 molecules from ChEMBL document CHEMBL3433997, “St. Jude Leishmania screening dataset” (2016).

One may read the inhibition as the relative decrease from the control value, in per cent.

What all share (type): functional
The target in assay [1] is Solute carrier family 2, facilitated glucose transporter member 1 (Homo sapiens) (UniProt P11166). Description: ST_JUDE_LEISH: Cytotoxicity at 2uM final concentration against transgenic Leishmania Mexicana promastigotes LmGLUT1 that are glucose transport deficient and complemented with the human glucose transporter GLUT1. Activity is measured by DNA content using SYBR green in vitro.
Sequence of Solute carrier family 2, facilitated glucose transporter member 1 (Homo sapiens) (P11166 whole entry): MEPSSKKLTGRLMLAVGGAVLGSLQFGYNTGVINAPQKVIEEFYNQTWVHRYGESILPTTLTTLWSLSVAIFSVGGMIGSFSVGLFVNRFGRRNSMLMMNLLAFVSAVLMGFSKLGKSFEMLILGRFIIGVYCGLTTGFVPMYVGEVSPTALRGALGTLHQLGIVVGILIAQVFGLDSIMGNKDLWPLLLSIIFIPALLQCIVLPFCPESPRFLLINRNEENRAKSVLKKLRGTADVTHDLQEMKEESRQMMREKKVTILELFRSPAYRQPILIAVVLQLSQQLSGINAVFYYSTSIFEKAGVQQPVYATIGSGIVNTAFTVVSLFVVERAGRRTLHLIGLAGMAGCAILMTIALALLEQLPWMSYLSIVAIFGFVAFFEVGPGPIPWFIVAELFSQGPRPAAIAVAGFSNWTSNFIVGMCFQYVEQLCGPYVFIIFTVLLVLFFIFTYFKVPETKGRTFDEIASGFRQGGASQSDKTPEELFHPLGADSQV

Assay [2] concerns the target Hexose transporter 1 (Plasmodium falciparum) (UniProt O97467). The experiment in a line: ST_JUDE_LEISH: Cytotoxicity at 2uM final concentration against transgenic Leishmania Mexicana promastigotes LmPfHT that are glucose transport deficient and complemented with the Plasmodium falciparum hexose transporter. Activity is measured by DNA content using SYBR green in vitro.

Assay [3] deals with Glucose transporter (Leishmania mexicana) (UniProt O61059). Description: ST_JUDE_LEISH: Cytotoxicity at 2uM final concentration against transgenic Leishmania Mexicana promastigotes LmGT2 that are glucose transport deficient and complemented with the L. Mexicana glucose transporter 2. Activity is measured by DNA content using SYBR green in vitro.

Regarding `CCOc1ccc(N(CC)S(=O)(=O)c2cc(Br)cc3c2N(C(=O)C2CC2)CC3)cc1`, the inhibition amounted to 2.96% in assay [1], 2.04% in assay [2] and 1.74% in assay [3].
The matching figures for `O=C(CN1C(=O)CC1S(=O)(=O)Cc1ccco1)NCCCCCCc1ccc(F)cc1` (configuration not stated): -0.99%, 1.25% and 0.24%.
In the same order, the values of `COc1ccc(Nc2cc(C)nc(NCc3ccc4c(c3)OCO4)n2)cc1` are 5.82%, 4.09% and 1.69%.
The matching figures for `CCCCCCN1CCCN(Cc2ccc(C(=O)Nc3ccc(CC)cc3)cc2)CC1`: 11.4%, 10.9% and 10.6%.
With `O=C(Nc1cccc(-c2nn3ncccc3c2-c2ccnc(Nc3cccc(-c4cnco4)c3)n2)c1)c1c(F)cccc1F`, the inhibition in assay [1] stood at 6.24%; in assay [2] it was 7.13%; in assay [3] it was 2.26%.
In the same order, the values of `CCc1c[nH]c2c(N3CCCCC3=O)cc(C(=O)N[C@@H](Cc3ccccc3)[C@H](O)CNCc3cccc(OC)c3)cc12` are -0.8%, -2.31% and 0.87%.
As for `Cc1cc(C)c2c(c1)C(=NO)CCN2`, the inhibition is -1.86% in assay [1], 1.76% in assay [2] and -0.32% in assay [3].
Regarding `CN(C)Cc1ccc(-c2cc3ncnc(Nc4ccc(OCc5cccc(F)c5)c(Cl)c4)c3s2)[nH]1`, the inhibition in assay [1] turned out to be 3.19%; in assay [2], 2.49%; in assay [3], 1.76%.
In the same order, the values of `c1ccc2cc3c(NCCN4CCOCC4)ccnc3cc2c1` are 7.07%, 6.74% and 7.2%.
Consider `Cc1ccc(CN2CCC(C(=O)Nc3ccc(-c4cc5ccccc5[nH]4)cc3)CC2)o1`, for which the figures for the inhibition in assay [1], in assay [2] and in assay [3] were 17.3%, 9.24% and 4.6%, respectively.
The matching figures for `CC(C)Nc1cc(C(=O)N[C@@H](Cc2ccccc2)[C@H](O)CNCc2cccc(C(F)(F)F)c2)c(F)c(N2CCCCS2(=O)=O)c1`: 7.12%, 6.09% and 7.07%.
The matching figures for `CN1CCCC1CCNc1ncc2c(-c3ccc(NC(=O)Nc4cc(C(F)(F)F)ccc4F)c(F)c3)nn(C)c2n1` (configuration not stated): -1.71%, 0.21% and -0.39%.
In the same order, the values of `Nc1nc(N)c2cc(NC(=O)c3ccc(Cl)c(Cl)c3)ccc2n1` are 5.31%, 2.01% and 4.8%.
As to `CCCCCCC(C)c1cc(O)c2c(c1)OC(C)(C)C=C2c1ccncc1` (configuration not stated), the results for the inhibition in assay [1], in assay [2] and in assay [3] were 1.01%, -0.62% and 0.58%, respectively.
In the same order, the values of `CCN(CC)/C(=N/C(=N)NCc1ccc(Cl)cc1Cl)NCCCCCCN/C(=N\C(=N)NCc1ccc(Cl)cc1Cl)N(CC)CC` are 1.61%, 1.69% and 1.51%.
The matching figures for `COc1ccc(-n2c(=O)c3c(n4c(SC(C)C)nnc24)-c2ccccc2CC32CCCCC2)cc1`: 1.32%, 1.21% and 0.1%.
Turning to `COc1ccc(NC(=O)CSc2nc(-c3ccccc3Cl)ns2)cc1`, the values for the inhibition in assay [1], in assay [2] and in assay [3] were 1.15%, -1.47% and -2.13%, respectively.
In the same order, the values of `CCCCOc1ccccc1C(=O)NCc1csc(-c2ccccc2)n1` are -0.31%, 1.14% and 0.41%.
The matching figures for `CCN(CC)/C(=N/C(=N)Nc1ccc(C)cc1)NCCCCCCN/C(=N\C(=N)Nc1ccc(C)cc1)N(CC)CC`: 7.79%, 5.77% and 5.53%.
In the same order, the values of `COc1ccc(-c2cccc(NC(=O)c3cccc(C#N)c3)c2)cc1CN1CCCC1` are 12.1%, 15.9% and 5.27%.
In the case of `CCn1cnc2c(N3CCCCS3(=O)=O)cc(C(=O)N[C@@H](Cc3ccccc3)[C@H](O)CNC3CCOCC3)cc21`, the figures for the inhibition in assay [1], in assay [2] and in assay [3] were 3.99%, 2.96% and 3.34%, respectively.
The matching figures for `Cc1ccc(CN2CCN(Cc3cccc(NC(=O)c4cccs4)c3)CC2)cc1C`: 2.28%, 2.39% and 1.91%.
The matching figures for `Cc1cc(C)c(NC(=O)NC2CCN(CCCCCNC(=O)/C=C/c3ccc(Cl)c(Cl)c3)C2)c(C)c1` (configuration not stated): 2.03%, 2.36% and 2.29%.
The matching figures for `COc1ccc(CCc2ccc(-c3c(C)[nH]c(C)c(Cl)c3=O)cc2)cc1OC`: 12%, 11% and 10.6%.
Take `CC1(C)N=C(NC(=O)c2cc([N+](=O)[O-])cc([N+](=O)[O-])c2)N=C(N)N1OCc1cccc2ccccc12`: the inhibition in assay [1] was -1.97%; in assay [2] it was -0.29%; in assay [3] it was -0.37%.
The matching figures for `CCOC(=O)c1ccc(NCc2ccccn2)cc1`: 3.11%, 3.01% and 2.96%.
The matching figures for `CCCCCCc1cnc2nc(N)nc(N)c2c1C`: 10.8%, 10% and 10.3%.
`CCN(CC)CCNc1cc(C)nc(NC(=N)Nc2ccc(Cl)cc2)n1`: the inhibition came to 6% in assay [1], 6.42% in assay [2] and 5.89% in assay [3].
The matching figures for `Cc1ccc(N2CCN(C(=O)c3cccc(-c4cncc5nc(-c6ccco6)n(C)c45)c3)CC2)nc1`: 6.13%, 5.42% and 5.39%.
The matching figures for `CS(=O)(=O)c1ccc(-c2cncc(Cl)n2)cc1`: 3.73%, 3.42% and 10.2%.
The matching figures for `CCN(CC)CCOc1ccc(C(O)(C#CC(O)(c2ccc(Br)cc2)c2ccc(OCCN(CC)CC)cc2)c2ccc(Br)cc2)cc1` (configuration not stated): 4.97%, 5% and 3.37%.
Take `CCCCCN1CCCC1CNS(=O)(=O)c1ccc(C(=O)Nc2cccc(C(F)(F)F)c2)cc1` (configuration not stated): the figures for the inhibition in assay [1], in assay [2] and in assay [3] were 0.76%, 0.61% and 0.19%, respectively.
The matching figures for `O=c1cc(NCCC2CC=CCN2Cc2ccc(Cl)c(Cl)c2)[nH]c2ccccc12` (configuration not stated): 1%, 0.33% and -0.25%.
The matching figures for `CN1CCCN(Cc2ccc(-c3ccc(NC(=O)c4ccc(C#N)cc4)cc3)cc2)CC1`: 0.69%, -0.51% and -0.13%.
In the same order, the values of `CCCN(CCC)CCCNc1ccc(C(=O)Nc2ccc(OCC)cc2)cc1[N+](=O)[O-]` are 32.8%, 19.4% and 5.32%.
On to `O=C(/C=C/c1ccc(Cl)c(Cl)c1)NCCCN1CCC(c2c[nH]c3ccccc23)CC1`, for which the values for the inhibition in assay [1], in assay [2] and in assay [3] were 6.28%, 5.12% and 6.57%, respectively.
The matching figures for `Cn1nc(-c2ccc(CNC3CCc4ccccc43)cc2)c2cnc(NCCN3CCCC3)nc21` (configuration not stated): 2.93%, 3.09% and 0.03%.
The matching figures for `Cc1cccc2nc(-c3ccc(-c4ccc(CN5CCOCC5)cc4)cc3)[nH]c12`: 4.34%, 3.46% and 2.61%.
The matching figures for `CC1(C)N=C(N)N=C(N)N1OCc1cc(Cl)c(CON2C(N)=NC(N)=NC2(C)C)cc1Cl`: 0.92%, 1% and -2.89%.
With `CC(=O)Nc1nc(C(=O)Nc2ccc(-c3cccc(-c4nc5cc(C(F)(F)F)ccc5[nH]4)c3)cc2)cs1`, the results for the inhibition in assay [1], in assay [2] and in assay [3] were 0.32%, 2.2% and 0.81%, respectively.
On to `CN1CCN(Cc2nc(-c3ccc4c(Nc5ccc(F)c(O)c5)ccnc4c3)cs2)CC1`, for which the inhibition in assay [1] came to 7.7%; in assay [2], 1.76%; in assay [3] it was 0.94%.
As to `O=C1C(c2ccccc2)=C(Nc2ccc([N+](=O)[O-])cc2)c2ccccc21`, the figures for the inhibition in assay [1], in assay [2] and in assay [3] were 6.69%, 9.53% and 2.14%, respectively.
The matching figures for `COc1cccc(C(=O)Nc2ccc(S(=O)(=O)c3cc4c(cc3OC)CCN(C)CC4)cc2)c1`: 1.6%, -0.4% and 1.23%.
The matching figures for `CN1CCN(c2ccc(Cl)cc2NC(=O)C2COc3ccccc3O2)CC1` (configuration not stated): 0.88%, 1.77% and -1.34%.
In the same order, the values of `O=C(NCCc1ccccc1)c1cc(-c2cccnc2)cnc1NCC1CC1` are 3.62%, 6.01% and 1.98%.
Take `COc1ccc(NC(=O)C2c3ccccc3C(=O)N(C3CCCC3)C2c2cccs2)c(OC)c1` (configuration not stated): the inhibition in assay [1] is 1.15%; in assay [2] it was -0.63%; in assay [3], -1.93%.
As to `COc1ccc2[nH]ccc(=NN=Cc3ccccc3Cl)c2c1`, the inhibition in assay [1] worked out at 7.36%; in assay [2], 12.6%; in assay [3], 2.03%.
The matching figures for `Nc1nc(N)c2c(ccc3c2ccn3C2CCCCC2)n1`: 24.3%, 36.6% and 25.7%.
The matching figures for `Cc1cc(-c2ccc(CNC3CCN(C)CC3)cc2)ccc1S(=O)(=O)NCc1ccccc1`: 3.29%, 3.32% and 1.14%.
